Results filed as inconclusive are left out. The source made the active and inactive calls. The call rests on the fitted dose curve; in most records, active means well fitted curve in the direction sought with a large enough effect; inconclusive means small, poorly fitted or top-dose-only effect, or another doubt; inactive means no such curve, though single readings can be large; an effect the other way counts as inactive or inconclusive.
Columns and labels:
HeLa = experiment: Primary qHTS to identify gynecologic anti-cancer compounds using libraries of approved drugs and bioactive compounds (AID 1345084); conditions: Gynecologic cancer cell panel viability, ATPlite luminescence, 48 h; series mostly up to 57.5 µM; further: nearly all actives have a fitted effect of over 55% in size
Procedure, shortened: (§1)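 Cells, 1,000 per well, were allowed to settle for 16 h at 37 C before compound addition. Five concentrations were tested for 48 h, and viability was read by ATPlite luminescence after 15 min at room temperature.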

Hek293T = experiment: as above; conditions: Gynecologic cancer cell panel viability, ATPlite luminescence, 48 h, control line for the selectivity index; series mostly up to 57.5 µM
Procedure, shortened: as §1

JEG-3 = experiment: as above; conditions: Gynecologic cancer cell panel viability, ATPlite luminescence, 48 h; series mostly up to 57.5 µM
Procedure, shortened: as §1

OV90 = experiment: as above; conditions: Gynecologic cancer cell panel viability, ATPlite luminescence, 48 h; series mostly up to 57.5 µM
Procedure, shortened: as §1

PA-1 = experiment: as above; conditions: Gynecologic cancer cell panel viability, ATPlite luminescence, 48 h; series mostly up to 57.5 µM
Procedure, shortened: as §1

SKOV3 = experiment: as above; conditions: Gynecologic cancer cell panel viability, ATPlite luminescence, 48 h; series mostly up to 57.5 µM
Procedure, shortened: as §1

Tov-21-G = experiment: as above; conditions: Gynecologic cancer cell panel viability, ATPlite luminescence, 48 h; series mostly up to 57.5 µM
Procedure, shortened: as §1

Tov112D = experiment: as above; conditions: Gynecologic cancer cell panel viability, ATPlite luminescence, 48 h; series mostly up to 57.5 µM
Procedure, shortened: as §1

[1] = Drug repurposing screens with cells derived from glioblastoma tumor samples (AID 1345199); conditions: GBM patient neurospheres viability, ATP luminescence, 48 h; further: nearly all actives have a fitted effect of over 40% in size
Procedure, shortened: (§2)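 Primary testing used CD133+ neurospheres from four GBM patients, seven concentrations, 48 h exposure and ATP-based viability; confirmation added three slower-growing patient lines.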

astro = experiment: as above; conditions: viability, ATP luminescence, 48 h; series mostly up to 45.9 µM
Procedure, shortened: as §2

[2] = at 45.9 µM (top of the series), tumour line B
[3] = at 45.9 µM (top of the series), tumour line D
[4] = at 46.1 µM (top of the series), tumour line C
[5] = at 20 µM (top of the series), tumour line C
[6] = at 21.2 µM (top of the series), tumour line B
[7] = at 46 µM (top of the series), tumour line A
[8] = at 21.2 µM (top of the series), tumour line D
[9] = at 21.3 µM (top of the series), tumour line A
On the % scale 0 is the no-effect control and ±100 the full control effect; potency means the concentration at half of the fitted maximal effect.

CCCc1cc(C(N)=S)ccn1
inactive: Potency (HeLa) | Potency (Hek293T) | Potency (JEG-3) | Potency (OV90) | Potency (PA-1) | Potency (SKOV3) | Potency (Tov-21-G) | Potency (Tov112D) | activity, negative = cell killing [1, 2] -7.71% | activity, negative = cell killing [1, 3] -14.3% | activity, negative = cell killing [1, 4] 5.43% | Potency (astro)

CCCOc1ccc(C(=O)OCCN(CC)CC)cc1N
active: Potency ([1]; tumour line A) 14.1 µM
inactive: Potency (HeLa) | Potency (Hek293T) | Potency (JEG-3) | Potency (OV90) | Potency (PA-1) | Potency (SKOV3) | Potency (Tov-21-G) | Potency (Tov112D) | activity, negative = cell killing [1, 4] -16.2% | Potency (astro)

CC(C)(Sc1cc(C(C)(C)C)c(O)c(C(C)(C)C)c1)Sc1cc(C(C)(C)C)c(O)c(C(C)(C)C)c1
active: Potency ([1]; tumour line A) 4.47 µM
inactive: Potency (Hek293T) | Potency (JEG-3) | Potency (OV90) | Potency (PA-1) | Potency (SKOV3) | Potency (Tov-21-G) | Potency (Tov112D) | activity, negative = cell killing [1, 5] -9.49% | activity, negative = cell killing [1, 6] -22%

COc1ccc2c(c1)c(CC(=O)OCC(=O)O)c(C)n2C(=O)c1ccc(Cl)cc1
inactive: Potency (Hek293T) | Potency (JEG-3) | Potency (OV90) | Potency (PA-1) | Potency (SKOV3) | Potency (Tov-21-G) | Potency (Tov112D) | activity, negative = cell killing [1, 2] -1.02% | activity, negative = cell killing [1, 3] -7.57% | activity, negative = cell killing [1, 4] 8.41% | Potency (astro)

Oc1c(Cl)cc(Cl)c2cccnc12
inactive: Potency (HeLa) | activity, negative = cell killing [1, 4] -48.9%
active: Potency (PA-1) 12.6 µM | Potency (Tov-21-G) 28.2 µM | Potency ([1]; tumour line A) 15.8 µM | Potency ([1]; tumour line B) 8.91 µM

CC(C)OC(=O)C(C(=O)OC(C)C)=C1SC=CS1
inactive: Potency (HeLa) | Potency (Hek293T) | Potency (OV90) | Potency (PA-1) | Potency (Tov-21-G) | Potency (Tov112D) | activity, negative = cell killing [1, 4] -18.3%
active: Potency (SKOV3) 25.1 µM | Potency ([1]; tumour line A) 11.2 µM

CC1=NN(c2ccccc2)C(=O)C1
inactive: Potency (Hek293T) | Potency (JEG-3) | Potency (OV90) | Potency (PA-1) | Potency (SKOV3) | Potency (Tov-21-G) | Potency (Tov112D) | activity, negative = cell killing [1, 2] -3.42% | activity, negative = cell killing [1, 3] -8.39% | activity, negative = cell killing [1, 7] -29.7% | activity, negative = cell killing [1, 4] -6.42% | Potency (astro)

C[C@@H](CN1CC(=O)NC(=O)C1)N1CC(=O)NC(=O)C1
inactive: Potency (Hek293T) | Potency (JEG-3) | Potency (OV90) | Potency (PA-1) | Potency (SKOV3) | Potency (Tov-21-G) | Potency (Tov112D) | activity, negative = cell killing [1, 2] -2.51% | activity, negative = cell killing [1, 3] -10.3% | activity, negative = cell killing [1, 4] -0.792%

CNCC[C@H](Oc1cccc2ccccc12)c1cccs1
inactive: Potency (HeLa) | Potency (JEG-3) | Potency (PA-1) | Potency (Tov-21-G) | Potency (Tov112D) | activity, negative = cell killing [1, 4] -0.487%
active: Potency (OV90) 28.2 µM | Potency (SKOV3) 20 µM | Potency ([1]; tumour line A) 3.55 µM | Potency ([1]; tumour line B) 28.2 µM | Potency ([1]; tumour line D) 17.8 µM

Cn1c(=O)c2c(ncn2CC(O)CO)n(C)c1=O (centres undefined)
inactive: Potency (Hek293T) | Potency (JEG-3) | Potency (OV90) | Potency (PA-1) | Potency (SKOV3) | Potency (Tov-21-G) | Potency (Tov112D) | activity, negative = cell killing [1, 5] 1.09% | activity, negative = cell killing [1, 6] 1.11% | activity, negative = cell killing [1, 8] 1.54% | activity, negative = cell killing [1, 9] 3.02%

CN1CCN(c2c(F)cc3c(=O)c(C(=O)O)cn(CCF)c3c2F)CC1
inactive: Potency (Hek293T) | Potency (JEG-3) | Potency (OV90) | Potency (PA-1) | Potency (SKOV3) | Potency (Tov-21-G) | Potency (Tov112D) | activity, negative = cell killing [1, 2] -2.67% | activity, negative = cell killing [1, 3] -2.82% | activity, negative = cell killing [1, 7] -15.5% | activity, negative = cell killing [1, 4] -9.27%

CN(C)CCc1c[nH]c2ccc(CS(=O)(=O)N3CCCC3)cc12
inactive: Potency (Hek293T) | Potency (JEG-3) | Potency (OV90) | Potency (PA-1) | Potency (SKOV3) | Potency (Tov-21-G) | Potency (Tov112D) | activity, negative = cell killing [1, 2] -15.8% | activity, negative = cell killing [1, 3] -5.89% | activity, negative = cell killing [1, 7] -32.2% | activity, negative = cell killing [1, 4] -0.0757% | Potency (astro)

CCCN[C@H]1CCc2nc(N)sc2C1
inactive: Potency (Hek293T) | Potency (JEG-3) | Potency (OV90) | Potency (PA-1) | Potency (SKOV3) | Potency (Tov-21-G) | Potency (Tov112D) | activity, negative = cell killing [1, 2] 3.81% | activity, negative = cell killing [1, 3] 9.12% | activity, negative = cell killing [1, 7] -26.8% | activity, negative = cell killing [1, 4] -13% | Potency (astro)

CCn1cc(C(=O)O)c(=O)c2cc(F)c(N3CCNCC3)cc21
inactive: Potency (Hek293T) | Potency (JEG-3) | Potency (OV90) | Potency (PA-1) | Potency (SKOV3) | Potency (Tov-21-G) | Potency (Tov112D) | activity, negative = cell killing [1, 5] 2.43% | activity, negative = cell killing [1, 6] -7.83% | activity, negative = cell killing [1, 8] -12% | activity, negative = cell killing [1, 9] -21.7% | activity, negative = cell killing [1, 2] 1.94% | activity, negative = cell killing [1, 3] 2.4% | activity, negative = cell killing [1, 4] -8.69%

Cn1nnc2c(C(N)=O)ncn2c1=O
inactive: Potency (Hek293T) | Potency (JEG-3) | Potency (OV90) | Potency (PA-1) | Potency (SKOV3) | Potency (Tov-21-G) | Potency (Tov112D) | activity, negative = cell killing [1, 2] -3.24% | activity, negative = cell killing [1, 3] -16.1% | activity, negative = cell killing [1, 7] -21.4% | activity, negative = cell killing [1, 4] -14.3% | Potency (astro)

COc1nc(N)nc2c1ncn2[C@@H]1O[C@H](CO)[C@@H](O)[C@@H]1O
inactive: Potency (Hek293T) | Potency (JEG-3) | Potency (OV90) | Potency (PA-1) | Potency (SKOV3) | Potency (Tov-21-G) | Potency (Tov112D) | activity, negative = cell killing [1, 2] -17.9% | activity, negative = cell killing [1, 3] 6.59% | activity, negative = cell killing [1, 7] -10% | activity, negative = cell killing [1, 4] -10.9% | Potency (astro)

CCc1cc(C(N)=S)ccn1
inactive: Potency (HeLa) | Potency (Hek293T) | Potency (OV90) | Potency (PA-1) | Potency (SKOV3) | Potency (Tov-21-G) | Potency (Tov112D) | activity, negative = cell killing [1, 2] -9.3% | activity, negative = cell killing [1, 3] -29.7% | activity, negative = cell killing [1, 4] -26.9% | Potency (astro)

NC1(c2ccc(-c3nc4ccn5c(=O)[nH]nc5c4cc3-c3ccccc3)cc2)CCC1
active: Potency (Hek293T) 3.55 µM | Potency (OV90) 2 µM | Potency (PA-1) 22.4 µM | Potency (SKOV3) 11.2 µM
inactive: Potency (HeLa) | Potency (Tov112D)

CC(=O)[C@H]1CC[C@H]2[C@@H]3CC=C4C[C@@H](O)CC[C@]4(C)[C@H]3CC[C@]12C
inactive: Potency (Hek293T) | Potency (JEG-3) | Potency (OV90) | Potency (PA-1) | Potency (SKOV3) | Potency (Tov-21-G) | Potency (Tov112D) | activity, negative = cell killing [1, 2] -3.14% | activity, negative = cell killing [1, 4] 6.87% | Potency (astro)

CC1=CC(=O)c2ccccc2C1=O
active: Potency ([1]; tumour line A) 35.5 µM | Potency ([1]; tumour line D) 22.4 µM
inactive: Potency (Hek293T) | Potency (JEG-3) | Potency (OV90) | Potency (PA-1) | Potency (SKOV3) | Potency (Tov-21-G) | Potency (Tov112D) | activity, negative = cell killing [1, 4] -17.3%

C#CCN[C@@H]1CCc2ccccc21
inactive: Potency (Hek293T) | Potency (JEG-3) | Potency (OV90) | Potency (PA-1) | Potency (SKOV3) | Potency (Tov-21-G) | Potency (Tov112D) | activity, negative = cell killing [1, 2] -8.4% | activity, negative = cell killing [1, 3] -8% | activity, negative = cell killing [1, 7] -26% | activity, negative = cell killing [1, 4] -23.8% | Potency (astro)

O=c1oc2c(O)c(O)cc3c(=O)oc4c(O)c(O)cc1c4c23
inactive: Potency (Hek293T) | Potency (JEG-3) | Potency (OV90) | Potency (PA-1) | Potency (SKOV3) | Potency (Tov-21-G) | Potency (Tov112D) | activity, negative = cell killing [1, 2] -21.4% | activity, negative = cell killing [1, 4] -1.64%

From PubChem BioAssay (NCATS)
